This is a sample that favours compounds with a hit; in the whole collection about 8% have one here.
RORgamma inh = inhibitors of mouse ROR gamma transcriptional activity. Drosophila S2 Gal4-RORgamma UAS-luciferase reporter, 20 h. Potency, µM (top dose mostly 53.6 µM), actives largely listed as inhibitors. actives 5.4% (n = 310,000). AID 2551; further: nearly all actives have a fitted effect of over 60% in size
Target sequence (P51450 whole entry, looked up, the tested form may be a part): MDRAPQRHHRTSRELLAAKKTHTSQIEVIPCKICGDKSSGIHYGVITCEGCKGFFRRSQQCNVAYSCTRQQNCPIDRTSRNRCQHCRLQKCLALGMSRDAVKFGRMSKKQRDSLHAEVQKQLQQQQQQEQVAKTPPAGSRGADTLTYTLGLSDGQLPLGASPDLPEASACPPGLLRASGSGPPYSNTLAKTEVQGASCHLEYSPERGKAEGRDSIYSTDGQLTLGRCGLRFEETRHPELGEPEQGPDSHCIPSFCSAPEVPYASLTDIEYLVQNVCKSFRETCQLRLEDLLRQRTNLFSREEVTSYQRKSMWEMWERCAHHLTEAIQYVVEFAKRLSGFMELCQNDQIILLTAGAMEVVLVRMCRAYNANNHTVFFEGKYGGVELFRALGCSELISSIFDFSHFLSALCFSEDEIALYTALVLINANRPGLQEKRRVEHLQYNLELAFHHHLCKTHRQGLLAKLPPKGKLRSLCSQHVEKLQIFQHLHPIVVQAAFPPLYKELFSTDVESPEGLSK
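Stable Schneider cell line, Gal4 DNA-binding domain fused to ROR gamma, UAS-luciferase. Cmpd 1 hr RT → CuSO4 700 uM final → 20 hr RT → luciferase reagent 10 min → luminescence.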
Gal4-VP16 FLuc = inhibits Gal4-VP16 luciferase reporter, ROR gamma counter-screen; Drosophila S2 Gal4-VP16 UAS-luciferase, luminescence, 20 h; Potency, µM (titrated, usually from 53.6 µM), hits mostly inhibitors; actives 3.5% (n = 310,000); AID 2546;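 further: Gal4-VP16 expression switched on by copper sulfate through the metallothionein promoter; nearly all actives have a fitted effect of over 50% in size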
ELG1 repair inh = ELG1-dependent DNA repair inhibition | HEK293T ELG1-luciferase reporter, luminescence, 16 h; DNA damage induced by 5-fluorouridine | Potency, µM (highest dose often 46.1 µM), usual class: inhibitors | actives 2.3% (n = 330,000) | AID 504467; further: nearly all actives have a fitted effect of over 55% in size
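Quantitative HTS, concentration-response format. 2,000 cells/well co-treated with 5-fluorouridine and compound, 16 hr in 5% CO2 at 37 °C; ONE-Glo luminescence read after 30 min.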
FBPA coupling cs = counter-screen for Giardia aldolase inhibitors: coupling enzyme system. actives 0.67% (n = 290,000). coupling enzyme system counterscreen, AmpLite Red fluorescence. activity change, negative = inhibition, % at 58.2 µM, hits read low. AID 2472; in the data active means activity change below about -30%
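Coupling enzymes only (glyceraldehyde-3-phosphate) + compound, at 57.5 uM final, 10 min RT; add substrate/coupling/AmpLite Red mix, 20 min RT; fluorescence ex 525/em 598 nm. Actives flag coupling-system interference.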
TSHR antagonist = human thyrotropin receptor antagonism. TSHR-expressing cells, TSH-stimulated cAMP HTRF, 2 h; hits give low values. actives 0.2% (n = 330,000). activity change, negative = inhibition, % at 11.5 µM. AID 504810;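 active means activity change below a set negative limit, meaning inhibition stronger than a set level, cut at about -70% in these data; inconclusive means activity change between two set negative limits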
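Cell-based HTRF cAMP assay; TSHR cells + compound, TSH EC80 (4nM final), 2 h, 37 deg C. Lysis with anti-cAMP cryptate and cAMP-d2, 30 min RT, read 665/620 nm.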
Each line names hits and unclear results; the compound was inactive in the other large screens; ! = not confirmed by another sample. Unless noted, the call rests on the fitted dose curve; in most records, active means well fitted curve in the direction sought with a large enough effect; inconclusive means small, poorly fitted or top-dose-only effect, or another doubt; inactive means no such curve, though single readings can be large; an effect the other way counts as inactive or inconclusive.

CCCCNC(=O)c1cc2c(-c3ccc(Cl)cc3)nn(C)c2s1	none
CC(C)(C)c1ccc(OCc2ccc(C(=O)Nc3cccnc3)o2)cc1	Gal4-VP16 FLuc inconclusive, ELG1 repair inh inconclusive
Cc1ccc(C)c(N(CC(=O)Nc2ccccc2C(=O)NCc2ccco2)S(=O)(=O)c2ccccc2)c1	ELG1 repair inh 23µM
O=C(CN(c1ccc(Cl)cc1)S(=O)(=O)c1ccc(Cl)c([N+](=O)[O-])c1)NCCc1ccc(F)cc1	RORgamma inh 7.94µM, Gal4-VP16 FLuc 7.08µM
COc1ccccc1-c1ccc2ncnc(N(C)C)c2c1	RORgamma inh inconclusive (no result: ELG1 repair inh, TSHR antagonist)
C/C(=N\OCC(=O)OCC(=O)NC(=O)c1ccc(OC(F)F)cc1)c1ccc2c(c1)OCO2	none (no result: RORgamma inh, Gal4-VP16 FLuc, FBPA coupling cs)
COC(=O)CC(NC(=O)c1ccc(C)cc1)c1ccc2c(c1)OCO2 (stereo not given)	none
CC(=O)Nc1ccc(NC(=S)Nc2ccccc2)cc1	none
O=C(NCc1ccccc1)C1CCC(=O)N(CCCN2CCCC2=O)C1 (stereo not given)	ELG1 repair inh inconclusive
COc1cc(CC(=O)Nc2cccc(S(=O)(=O)N(C)c3ccccc3)c2)cc(OC)c1OC	ELG1 repair inh 9.2µM (no result: RORgamma inh, Gal4-VP16 FLuc, FBPA coupling cs)
CCCn1c(N)c(C(=O)CSc2ncn[nH]2)c(=O)n(C)c1=O	none (no result: RORgamma inh, Gal4-VP16 FLuc, FBPA coupling cs)
O=C(NC(=S)Nc1nc(-c2ccc(Cl)cc2)cs1)c1cccs1	RORgamma inh 0.79µM
COc1cc(/C=N/NC(=O)c2c(-c3c(Cl)cccc3Cl)noc2C)ccc1OCC(N)=O	none (no result: RORgamma inh, Gal4-VP16 FLuc)
COc1cc2c(cc1NC(=O)COC(=O)C(CCSC)NC(=O)c1ccccc1Cl)oc1ccccc12 (stereo not given)	RORgamma inh 10µM, Gal4-VP16 FLuc inconclusive, ELG1 repair inh inconclusive
Cc1ccnc(NC(c2ccccc2O)c2oc(CO)cc(=O)c2O)c1 (stereo not given)	FBPA coupling cs -33
Cc1ccc(Nc2nc(N)nc(COC(=O)C3=COCCO3)n2)cc1	none (no result: RORgamma inh, Gal4-VP16 FLuc, FBPA coupling cs)
COc1cc(/C=N/NC(=O)c2ccc(F)cc2)ccc1OC(=O)c1ccco1	RORgamma inh 13µM, ELG1 repair inh inconclusive
COc1ccc(C(=O)Nc2ccccc2C(=O)NC(C)C)cc1OC	ELG1 repair inh 18µM
COc1cccc(S(=O)(=O)Nc2ccc(C(=O)Nc3ccncc3)cc2)c1	ELG1 repair inh inconclusive
CN(C(=S)NC(=O)c1ccccc1Br)C1CCCCC1	RORgamma inh 0.89µM, Gal4-VP16 FLuc 3.2µM
Cc1ccsc1/C=N/NS(=O)(=O)c1ccc([N+](=O)[O-])cc1	none
CCN1CSC(=S)N(Cc2ccccc2)C1	RORgamma inh 10µM, Gal4-VP16 FLuc 10µM
CC(=O)Nc1nnc(-c2ccco2)o1	none
COc1ccc(CC(=O)NCc2n[nH]c(=S)n2-c2cccc(C)c2)cc1	none
S=C(NCc1ccccn1)Nc1ccc(Cl)cc1Cl	RORgamma inh 8.9µM, Gal4-VP16 FLuc 13µM, ELG1 repair inh inconclusive
O=C(N/N=C/c1c(O)ccc2ccccc12)c1[nH]ncc1Br	RORgamma inh 2.5µM, Gal4-VP16 FLuc 4.5µM, ELG1 repair inh inconclusive
CC(=NNC(=O)CCC(=O)Nc1ccccc1Cl)c1ccco1	none (no result: RORgamma inh, Gal4-VP16 FLuc, FBPA coupling cs)
COC(=O)CSc1nc2cc(OC)ccc2n1C	none
COCCC(=O)N1CCC(Oc2ccc(C(=O)N3CCC(N(C)C)C3)cc2)CC1 (stereo not given)	none
COc1cc(OC)cc(C(=O)NNC(=O)CCNC(=O)c2ccc(Br)cc2)c1	none (no result: RORgamma inh, Gal4-VP16 FLuc, FBPA coupling cs)
CCOC(=O)c1c(CN2CCOCC2)oc2ccc(OC(C)=O)cc12	none
S=c1[nH]nc(CSc2nc3ccccc3s2)n1C1CCCCC1	RORgamma inh 0.199µM, Gal4-VP16 FLuc 1.26µM
Cc1ccc(Nc2c3c(nc4ncnn24)CC(C)CC3)cc1 (stereo not given)	RORgamma inh 17.8µM, Gal4-VP16 FLuc inconclusive
O=C(Nc1cc(F)ccc1F)N1CCN(c2ccnc3cc(Cl)ccc23)CC1	Gal4-VP16 FLuc 13µM, ELG1 repair inh inconclusive
CC1CN(C(=S)Nc2ccc(Cl)cc2)CC(C)O1 (stereo not given)	none
CN(C)c1cc(Nc2ccc(O)cc2)c([N+](=O)[O-])c2nonc12	none
O=C(Nc1ccc(S(=O)(=O)Nc2cnc3ccccc3n2)cc1)c1cccc(OC(F)F)c1	RORgamma inh inconclusive
Clc1ccccc1C(c1ccccc1)(c1ccccc1)n1ccnc1	RORgamma inh 6.3µM!, Gal4-VP16 FLuc inconclusive
COc1cc(C(=O)Nc2cccc(S(=O)(=O)N3CCCC3)c2)cc(OC)c1C	ELG1 repair inh 29µM
CCc1cccc(C)c1NC(=O)CN1C(=O)NC(C)(CCC(C)C)C1=O (stereo not given)	none (no result: RORgamma inh, Gal4-VP16 FLuc, FBPA coupling cs)
COc1cc(CNc2nc(C)c([N+](=O)[O-])c(C)c2C#N)cc(OC)c1OC	RORgamma inh inconclusive, Gal4-VP16 FLuc inconclusive, ELG1 repair inh 7.31µM
COc1ccccc1/C=C/C(=O)NC(=S)Nc1ccccn1	RORgamma inh 4.47µM, Gal4-VP16 FLuc 5.62µM, ELG1 repair inh inconclusive
Cc1csc(NC(=O)c2cc[n+]([O-])cc2)n1	none
C=CCNc1nc(-c2c(C)nc3sccn23)cs1	RORgamma inh inconclusive
S=c1nc(NCc2cccc(Cl)c2)c2ccccc2[nH]1	RORgamma inh 4µM, Gal4-VP16 FLuc 8.9µM
COc1ccc(CN(C)CC(=O)Nc2cc3oc4ccccc4c3cc2OC)c(OC)c1	RORgamma inh inconclusive, ELG1 repair inh inconclusive
CCn1c(CSCc2ccccc2)n[nH]c1=S	RORgamma inh 4µM, Gal4-VP16 FLuc inconclusive
OCc1ccc(-c2ccc(-c3ccc(CO)s3)o2)s1	RORgamma inh 0.631µM, Gal4-VP16 FLuc 1.58µM (no result: ELG1 repair inh, TSHR antagonist)
